Reference: PubChem BioAssay (NCI)
About 83,000 compounds went through this panel and 20% of them were active in at least one assay; those are over-represented in the sample as a whole.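 96-well plates, one dose, 48 hours. Percent growth reported; active if below 10.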 The source made the active and inactive calls.

Columns and labels:
Test in all cases: NCI-60 one-dose screen, 48 h (100 = growth as untreated, 0 = no growth, -100 = all killed)
Conditions in all cases: 10 µM unless noted
T-47D breast = tested on: T-47D breast
BT-549 breast = tested on: BT-549 breast
MDA-MB-435 melanoma = tested on: MDA-MB-435 melanoma
SW-620 colon = tested on: SW-620 colon
MCF7 breast = tested on: MCF7 breast
HCT-116 colon = tested on: HCT-116 colon
HCC-2998 colon = tested on: HCC-2998 colon
KM12 colon = tested on: KM12 colon

Measured: growth

COc1cc(/C=C2\C(=O)N(CC(O)COc3cc(O)c4c(=O)cc(-c5ccccc5)oc4c3)c3ccccc32)cc(OC)c1O (centres undefined)
inactive: T-47D breast 58.2% | BT-549 breast 96.7% | MDA-MB-435 melanoma 54.7% | SW-620 colon 89.9% | MCF7 breast 32.8% | HCT-116 colon 78.4% | HCC-2998 colon 99.7% | KM12 colon 82%

O=C(/C=C\c1ccc2c(c1)OCO2)/C=C/c1ccc2c(c1)OCO2
inactive: T-47D breast 75.6% | BT-549 breast 67.2% | MDA-MB-435 melanoma 17% | MCF7 breast 13.2% | HCC-2998 colon 41.4%
active: HCT-116 colon -12.5% | KM12 colon 8.55%

COCCNC1=C(Cl)C(=O)c2ccccc2C1=O
inactive: T-47D breast 98.8% | BT-549 breast 98.2% | MDA-MB-435 melanoma 24.5% | MCF7 breast 81.3% | HCT-116 colon 86.8% | HCC-2998 colon 95% | KM12 colon 83.3%

OCC12CCCC(CO)(COC1)C2O (centres undefined)
inactive: T-47D breast 101% | BT-549 breast 105% | SW-620 colon 97.1% | MCF7 breast 106% | HCT-116 colon 100% | HCC-2998 colon 100% | KM12 colon 107%

O=C(O)c1cccc2c1Cc1cc([N+](=O)[O-])ccc1-2
inactive: T-47D breast 106% | MDA-MB-435 melanoma 108% | SW-620 colon 103% | MCF7 breast 102% | HCT-116 colon 97.5% | HCC-2998 colon 101% | KM12 colon 109%

CC1=NN(c2ccc(S(=O)(=O)O)cc2Cl)C(=O)C1
inactive: T-47D breast 97.8% | BT-549 breast 116% | MDA-MB-435 melanoma 107% | SW-620 colon 107% | MCF7 breast 94.4% | HCT-116 colon 93% | HCC-2998 colon 83.1% | KM12 colon 137%

O=C(/C(=C(\C(=O)c1ccccc1)c1ccccc1)c1ccccc1)c1ccccc1
inactive: MDA-MB-435 melanoma 73.6% | SW-620 colon 38.5% | MCF7 breast 42.6% | HCT-116 colon 14.1% | HCC-2998 colon 52% | KM12 colon 17.1%

O=C(N/N=C\c1c(O)ccc2ccccc12)C1CC1
inactive: T-47D breast 53.6% | MDA-MB-435 melanoma 64.9% | SW-620 colon 51.7% | MCF7 breast 31.1% | HCT-116 colon 13.1% | HCC-2998 colon 101% | KM12 colon 51.6%

Brc1ccc(Cn2nnnc2-c2ccn(-c3ccccc3)n2)cc1
inactive: T-47D breast 57.7% | BT-549 breast 76.8% | MDA-MB-435 melanoma 85% | MCF7 breast 77.7% | HCT-116 colon 49.4% | HCC-2998 colon 80.1% | KM12 colon 80.6%

COc1ccc(/C=C/C(=O)c2ccc([N+](=O)[O-])cc2)cc1
inactive: T-47D breast 98% | MDA-MB-435 melanoma 106% | SW-620 colon 111% | MCF7 breast 96% | HCT-116 colon 99.2% | HCC-2998 colon 105% | KM12 colon 98.6%

O=C(c1ccccc1)C(CN1CCOCC1)c1ccccc1 (centres undefined)
inactive: T-47D breast 64.3% | BT-549 breast 30.2% | HCC-2998 colon 54.4% | KM12 colon 20.8%
active: SW-620 colon -45.2% | MCF7 breast 1.11% | HCT-116 colon 3.3%

Cc1nn(-c2ccc(Cl)cc2)c(=O)n1CCn1cnc2ccccc21
inactive: T-47D breast 90.8% | BT-549 breast 97.5% | MDA-MB-435 melanoma 100% | MCF7 breast 95.5% | HCT-116 colon 97.5% | HCC-2998 colon 104% | KM12 colon 121%

O=C1C=C(C(O)c2ccc(O)cc2)C(=O)c2ccccc21 (centres undefined)
inactive: T-47D breast 80.2% | BT-549 breast 88.1% | SW-620 colon 97.4% | MCF7 breast 94.1% | HCT-116 colon 96.1% | HCC-2998 colon 97% | KM12 colon 107%

CCCC(=O)N1CCCCC1CC (centres undefined)
inactive: T-47D breast 110% | BT-549 breast 100% | SW-620 colon 93.8% | MCF7 breast 103% | HCT-116 colon 116% | HCC-2998 colon 115% | KM12 colon 108%

c1ccc(C2Cc3ccccc3C2=NC2CCCCC2)cc1 (centres undefined)
inactive: T-47D breast 93.5% | BT-549 breast 88.3% | SW-620 colon 119% | MCF7 breast 86.1% | HCT-116 colon 96.9% | HCC-2998 colon 108% | KM12 colon 112%

N#CC1=C(N)Oc2c(sc3c(F)cccc23)C1c1ccc(Cl)cc1 (centres undefined)
active: MDA-MB-435 melanoma -32%
inactive: T-47D breast 33.2% | BT-549 breast 19.4% | SW-620 colon 26.9% | MCF7 breast 14.8% | HCT-116 colon 14.4% | HCC-2998 colon 87.7% | KM12 colon 33.9%

O=[N+]([O-])c1cccc(/C=N\Nc2ccccc2)c1
inactive: T-47D breast 55.8% | MDA-MB-435 melanoma 53.8% | SW-620 colon 71.3% | MCF7 breast 64.5% | HCT-116 colon 58.3% | HCC-2998 colon 83.8% | KM12 colon 38.8%

[B-][N+](CC)(CC)c1ccccc1
inactive: T-47D breast 102% | BT-549 breast 99.3% | SW-620 colon 109% | MCF7 breast 95.9% | HCT-116 colon 100% | HCC-2998 colon 105% | KM12 colon 105%

O=C1c2ccccc2C(=Cc2ccccc2)c2ccccc21
inactive: T-47D breast 29.4% | SW-620 colon 12.6%
active: BT-549 breast -3.95% | MDA-MB-435 melanoma -56.4% | HCT-116 colon 5.11% | HCC-2998 colon -45.7% | KM12 colon -26.6%

CN(C)c1ccc(N)c2ccccc12
inactive: T-47D breast 80.2% | BT-549 breast 80.4% | HCC-2998 colon 50.2% | KM12 colon 62.7%
active: MDA-MB-435 melanoma -91.3% | MCF7 breast -70.1% | HCT-116 colon 6.65%

CC(C)(C)CC(C)(C)c1ccc(OCCOCC[N+](C)(C)CC(=O)[O-])cc1
inactive: T-47D breast 103% | BT-549 breast 125% | SW-620 colon 101% | MCF7 breast 105% | HCT-116 colon 107% | HCC-2998 colon 108% | KM12 colon 112%

O=[N+]([O-])c1cc(S(=O)(=O)c2ccc(F)c([N+](=O)[O-])c2)ccc1F
inactive: T-47D breast 95.8% | BT-549 breast 107% | MDA-MB-435 melanoma 103% | SW-620 colon 48% | MCF7 breast 58.5% | HCC-2998 colon 112% | KM12 colon 80.2%

O=[N+]([O-])c1ccc(/C=N\Nc2ccccc2)cc1
inactive: T-47D breast 72.2% | MDA-MB-435 melanoma 68.9% | SW-620 colon 79.9% | MCF7 breast 75.1% | HCT-116 colon 66.3% | HCC-2998 colon 96.6% | KM12 colon 36.1%

C[N+](C)(CCCCCC[N+](C)(C)C1c2ccccc2-c2ccccc21)C1c2ccccc2-c2ccccc21
inactive: T-47D breast 108% | BT-549 breast 117% | SW-620 colon 106% | MCF7 breast 103% | HCT-116 colon 101% | HCC-2998 colon 110% | KM12 colon 111%

NC(=O)[C@@H]1CC2CCC1C2 (some centres undefined)
inactive: T-47D breast 113% | BT-549 breast 94.2% | SW-620 colon 94% | MCF7 breast 103% | HCT-116 colon 101% | HCC-2998 colon 121% | KM12 colon 102%

COC1=C(Br)C(=O)C(OC)=C(Br)C1=O
inactive: T-47D breast 106% | BT-549 breast 95.9% | MDA-MB-435 melanoma 105% | MCF7 breast 83% | HCT-116 colon 90.1% | HCC-2998 colon 114% | KM12 colon 101%

Cc1cc(C)nc(NC(N)=NCCc2ccccc2)n1
inactive: T-47D breast 36.1% | SW-620 colon 32.2% | MCF7 breast 17.3% | HCT-116 colon 27.9% | HCC-2998 colon 94.5% | KM12 colon 22.5%
active: MDA-MB-435 melanoma -7.44%

Nc1nc(N)c2nc3c(nc2n1)CCCCCCCCCC3
inactive: T-47D breast 82.1% | BT-549 breast 74.5% | SW-620 colon 34.3% | MCF7 breast 46.2% | HCT-116 colon 21.4% | HCC-2998 colon 39.2% | KM12 colon 61.4%

CC1c2ccccc2N(S(=O)(=O)c2ccccc2)C1C (centres undefined)
active: MDA-MB-435 melanoma 6.95%
inactive: T-47D breast 102% | SW-620 colon 72.7% | MCF7 breast 78.5% | HCT-116 colon 86.2% | HCC-2998 colon 101% | KM12 colon 60%

O=C(NC1=CC(=O)c2ccccc2C1=O)c1ccccc1
inactive: MCF7 breast 14.3% | HCC-2998 colon 32.3% | KM12 colon 11.2%
active: T-47D breast -45.6% | MDA-MB-435 melanoma 2.96% | SW-620 colon -56.2% | HCT-116 colon -69%

O=C(O)c1cccc2c1C(=O)N(c1ccc3c(c1)Cc1ccccc1-3)C2=O
inactive: T-47D breast 106% | MDA-MB-435 melanoma 111% | SW-620 colon 105% | MCF7 breast 93.9% | HCT-116 colon 112% | HCC-2998 colon 102% | KM12 colon 109%
